# Assay results from PubChem BioAssay AID1053117 (Broad Institute, 2014).
# Measured potencies and affinities stand elsewhere. Activity calls are given as the source filed them.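 Rule for the calls: active = compounds lowering cell ATP signal with a fitted half-effect dose at most twice the top valid dose; inconclusive = flat curve with 30 to 70% signal loss, or bad fit; inactive = wrong direction, flat within 30%, or weaker than limit.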
# Experiment: viability loss in HEK293 kidney cells – cell-based, cherry-picks, set 5, cytotoxicity control, dose response (AID 1053117);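 note: more negative means greater loss of ATP signal and more cytotoxicity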
# Details: HEK293T viability, CellTiter-Glo ATP luminescence, 72 h; series mostly up to 26 µM
row,SMILES,outcome
1,Cc1ccc(Nc2nnc(SCc3ccccc3)s2)cc1,inactive
2,N#C[C@H]1[C@@H](c2ccccc2C2=CCCCC2)[C@@H](CO)N1S(=O)(=O)c1ccccc1,inactive
3,C[C@H](O)C#Cc1ccc2c(c1)O[C@H](CN(C)C)[C@@H](C)CN([C@H](C)CO)S2(=O)=O,inactive
4,COC(=O)C[C@@H]1CC[C@H]2[C@H](COc3ccc(NC(=O)Cc4cccs4)cc3C(=O)N2C)O1,inactive
5,Cc1ccccc1S(=O)(=O)N1CC[C@H]2[C@H](CO)Nc3ccc(-c4ccc(C#N)cc4)cc3[C@H]21,inactive
6,O=C(Nc1ccccc1F)N1C[C@H]2[C@@H](c3ccccc31)[C@@H](CO)N2C(=O)C1CC1,inactive
7,C[C@H]1CN([C@@H](C)CO)C(=O)c2cc(-c3ccccc3)cnc2O[C@@H]1CN(C)Cc1ccccc1,inactive
8,CN(C)c1ccc(-c2ccnc3c2CC(C)(C(=O)NCC2CC2)O3)cc1 (stereo not given),inactive
9,O=S(=O)(c1ccccc1F)N1CC[C@@H]2[C@H]1c1cc(-c3cccc(F)c3)ccc1N[C@@H]2CO,inactive
10,COC(=O)c1cn(CC(=O)NCc2ccco2)c2ccccc12,inactive
11,C[C@@H]1CN([C@H](C)CO)C(=O)c2cc(-c3ccccc3)cnc2O[C@@H]1CN(C)Cc1ccccc1,inactive
12,CCCc1cc(C(=O)OC)c(NC(=O)CCC(=O)O)s1,inactive
13,N#C[C@@H]1[C@H](c2ccccc2C2=CCCCC2)[C@@H](CO)N1S(=O)(=O)c1ccccc1,inactive
14,C[C@H](O)C#Cc1ccc2c(c1)O[C@H](CN(C)C)[C@H](C)CN([C@@H](C)CO)S2(=O)=O,inactive
15,CCC(C)(C)NC(=O)C(OC(=O)c1ccco1)c1ccccc1OC (stereo not given),inactive
16,CS(=O)(=O)N1CCN(c2ccc(NC(=O)c3ccc([N+](=O)[O-])o3)cc2)CC1,inactive
17,COCC(C)n1c(SCc2nc(N)nc(Nc3ccccc3C)n2)nc2ccccc2c1=O (stereo not given),inactive
18,CCc1nc2c(OCCc3cccc(OC)c3)cccn2c1N(C)C(=O)c1ccc(C)cc1,inactive
19,Cc1ccc(S(=O)(=O)N2CC[C@@H]3[C@H](CO)Nc4ccc(-c5cccc(C(=O)N(C)C)c5)cc4[C@@H]32)cc1,inactive
20,CN(C)C(=O)c1ccc(-c2ccc3c(c2)[C@@H]2[C@@H](CCN2C(=O)c2ccc(F)cc2)[C@@H](CO)N3C)cc1,inactive
